In PubChem BioAssay (NCATS):
Records with an inconclusive call do not appear. Entries that show only a call come without a potency. Values without a mark were called inactive. Calls of active or inactive are those of the source. Calls come from the whole dose curve; as a rule, active = well fitted inhibition curve with a large enough effect; inconclusive = small, poorly fitted or top-dose-only effect; inactive = flat fitted curve, though single readings scatter.

Assays:
Experiment in all cases: Cytotoxic Profiling of Annotated Libraries Using Quantitative High-Throughput Screening (AID 1296008); note: nearly all actives have a fitted effect of over 60% in size
Conditions in all cases: Five cell lines viability, CellTiter-Glo ATP luminescence, 48-72 h; max response: stronger effect = lower value
CRL-7250 = normal cell line; test system: CRL-7250
In short: (§1)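 Compounds were pin-transferred onto cells and incubated 48 or 72 hr at 37 degree Celsius, 95% humidity. CellTiter-Glo was added, plates sat 10 min at room temperature, then ATP-coupled luminescence was imaged as the viability read-out.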

HEK293 = test system: HEK293
In short: as §1

HaCat = test system: HaCat
In short: as §1
Potency is the fitted concentration of half-maximal effect.

SMILES: CC(=O)OCC1=C[C@H](O)[C@@H]2C(C(=O)O)=CO[C@@H](O[C@@H]3O[C@H](CO)[C@@H](O)[C@H](O)[C@H]3O)[C@H]12
- outcome (CRL-7250): inactive
- outcome (HEK293): inactive
- outcome (HaCat): inactive

SMILES: COC1=CC(=O)O[C@@H](CCc2ccccc2)[C@@H]1O
- max response (CRL-7250): -14.6%
- outcome (HEK293): inactive
- max response (HaCat): -13%

SMILES: CC[C@H](C)/C=C(C)/C=C/C(=O)Cc1cc(O)c(C)c(O)c1C=O
- max response (CRL-7250): -3.98%
- outcome (HEK293): inactive
- max response (HaCat): 4.71%

SMILES: O=C(c1ccc(NS(=O)(=O)c2cccc3cccnc23)cc1)N1CCN(CC2CC2)CC1
- max response (CRL-7250): -4.28%
- outcome (HEK293): inactive
- outcome (HaCat): inactive

SMILES: CC(=O)OC[C@]1(O)[C@H]2[C@H](OC(=O)CC(C)C)OC=C(CO[C@@H]3O[C@H](CO)[C@@H](O)[C@H](O)[C@H]3O)[C@H]2C[C@@H]1O
- outcome (CRL-7250): inactive
- outcome (HEK293): inactive
- max response (HaCat): -3.61%

SMILES: c1nc(NC2CCCCCC2)c2cc(CNC[C@H]3CCCO3)sc2n1
- outcome (CRL-7250): inactive
- outcome (HEK293): inactive
- max response (HaCat): -3.62%

SMILES: CN1Cc2c(N)cccc2C(c2ccccc2)C1 (stereo not given)
- max response (CRL-7250): -1.42%
- max response (HEK293): 3.6%
- max response (HaCat): -17.5%

SMILES: CC(=O)NC(C(=O)OC1CCC(C)(C)C2CC=C3C(=O)OCC3(O)C12C)C(C)C (stereo not given)
- max response (CRL-7250): 3.06%
- outcome (HEK293): inactive
- max response (HaCat): -11.8%

SMILES: c1ccc(Cc2ncc3c(n2)CCNCC3)cc1
- max response (CRL-7250): -2.57%
- outcome (HEK293): inactive
- max response (HaCat): -4.11%

SMILES: C/C=C/C=C/C=C/C(=O)O[C@@H]1C=C(CO)C(O)(C(=O)O)[C@@]2(C)CCCC(C)(C)[C@H]12 (stereo not given in full)
- max response (CRL-7250): 2.37%
- outcome (HEK293): inactive
- outcome (HaCat): inactive

SMILES: CC1CCC2(C(=O)OC3OC(CO)C(O)C(O)C3O)CCC3(C(=O)O)C(=CCC4C5(C)CCC(OC6OC(C)C(O)C(O)C6O)C(C)(C)C5CCC43C)C2C1C (stereo not given)
- max response (CRL-7250): 1.53%
- outcome (HEK293): inactive
- outcome (HaCat): inactive

SMILES: CO[C@H]1C=C2C(CC[C@H](O[C@@H]3O[C@H](CO)[C@@H](O)[C@@H](O)[C@H]3O)C2(C)C)[C@]2(C)CC[C@]3(C)C([C@H](C)C(O)C(C=C(C)C)O[C@@H]4O[C@H](CO)[C@@H](O)[C@@H](O)[C@H]4O)CC[C@@]3(C)C12 (stereo not given in full)
- max response (CRL-7250): -4.36%
- outcome (HEK293): inactive
- outcome (HaCat): inactive

SMILES: Cc1ccc2c(c1)C=Cc1cc(C)ccc1C2c1cn(Cc2ccc(C(=O)Nc3nn[nH]n3)o2)c(=O)[nH]c1=S
- outcome (CRL-7250): inactive
- outcome (HEK293): inactive
- max response (HaCat): -1.86%

SMILES: CC(C)(O)C1CCC2(C)C3C(O)C4C(C13)C42CO (stereo not given)
- outcome (CRL-7250): inactive
- outcome (HEK293): inactive
- outcome (HaCat): inactive

SMILES: C/C=C(\C)C(=O)O[C@H]1[C@@H](O[C@]2(COC(=O)CC(C)C)O[C@H](COC(=O)C(C)C)[C@@H](OC(C)=O)[C@@H]2O)O[C@H](COC(C)=O)[C@@H](O)[C@@H]1O
- outcome (CRL-7250): inactive
- outcome (HEK293): inactive
- max response (HaCat): 0.832%

SMILES: O=C1[C@H](O[C@@H]2O[C@H](CO)[C@@H](O)[C@H](O)[C@H]2O)Oc2ccccc2N1O
- max response (CRL-7250): 1.51%
- outcome (HEK293): inactive
- outcome (HaCat): inactive

SMILES: OC[C@H]1O[C@@H](n2cnc3c(NCc4ccc(O)cc4)ncnc32)[C@H](O)[C@@H]1O
- Potency (CRL-7250): 6.51 µM (active)
- outcome (HEK293): inactive
- max response (HaCat): -13.2%

SMILES: C=C1C[C@]23C[C@H]1CC[C@H]2[C@]1(C)CCC[C@@]2(CO)C(=O)O[C@H]([C@H]21)[C@@H]3O
- max response (CRL-7250): -1.22%
- outcome (HEK293): inactive
- outcome (HaCat): inactive

SMILES: CC1(O)CCC2C(C(=O)O)=COC(OC3OC(CO)C(O)C(O)C3OC(=O)/C=C/c3ccc(O)cc3)C21 (stereo not given)
- outcome (CRL-7250): inactive
- outcome (HEK293): inactive
- outcome (HaCat): inactive

SMILES: CCOC(=O)c1ccnc(CNCC(=O)N(CC)CCN(C)C)c1
- max response (CRL-7250): 3.74%
- outcome (HEK293): inactive
- outcome (HaCat): inactive

SMILES: COC(=O)C1(Cc2ccc(O)cc2)OC(=O)C(OC)=C1c1ccc(O)cc1 (stereo not given)
- max response (CRL-7250): -4.87%
- outcome (HEK293): inactive
- max response (HaCat): -3.39%

SMILES: COc1cc(C2Oc3c(OC)cc(/C=C/C(=O)OC[C@H]4O[C@@H](OC(C)(C)C(=O)O)[C@H](O)[C@@H](O)[C@@H]4O)cc3C2CO)ccc1O (stereo not given in full)
- outcome (CRL-7250): inactive
- outcome (HEK293): inactive
- outcome (HaCat): inactive

SMILES: CCN(c1cc(C#CCN2CCOCC2)cc(C(=O)NCc2c(C)cc(C)[nH]c2=O)c1C)C1CCC(N(C)CCOC)CC1 (stereo not given)
- outcome (CRL-7250): inactive
- outcome (HEK293): inactive
- max response (HaCat): -3.84%

SMILES: C=C1CCC2C(C)(COC3OC(COC(=O)CC(=O)O)C(O)C(O)C3O)CCCC2(C)C1CCC1=CCOC1=O (stereo not given)
- outcome (CRL-7250): inactive
- outcome (HEK293): inactive
- max response (HaCat): -2.95%

SMILES: CC(=O)c1c(C)cc(O[C@@H]2O[C@H](CO)[C@@H](O)[C@H](O)[C@H]2O)cc1O
- outcome (CRL-7250): inactive
- outcome (HEK293): inactive
- max response (HaCat): 3.2%
